About 79,000 compounds went through this panel and 15% of them were active in at least one assay; those are over-represented in the sample as a whole. Values without a mark were called inactive. Activity calls are given as the source filed them. No stated cut-off is given here; in the data, active means growth inhibition above about 70%; inactive means the rest. Where a SMILES comes first, the peptide text is derived from it. The star is where a group is joined. Cbz = O=C(OCc1ccccc1)*
Columns and labels:
[1] = NCI Yeast Anticancer Drug Screen. Data for the rad50 strain (AID 155);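 further: 0% = growth of vehicle-only cultures of the same strain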; conditions: S. cerevisiae rad50 strain growth inhibition; at 50.0 µM; active compounds read high
In short: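 Inhibition values express reduced yeast growth in compound-treated cultures relative to vehicle-treated controls.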

[2] = NCI Yeast Anticancer Drug Screen. Data for the mec2-1 strain (AID 157); conditions: S. cerevisiae mec2-1 strain, at 50.0 µM, active compounds read high
In short: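 Cells of the genetically defined mec2-1 yeast strain are incubated with test compound. Inhibition of growth is calculated against vehicle-treated controls.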

[3] = NCI Yeast Anticancer Drug Screen. Data for the sgs1 mgt1 strain (AID 161);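 further: 0% = growth of cultures given vehicle only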; conditions: S. cerevisiae sgs1 mgt1 strain, at 50.0 µM, active compounds read high
In short: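 Genetically altered yeast, compound exposure, growth inhibition relative to vehicle.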

[4] = NCI Yeast Anticancer Drug Screen. Data for the cln2 rad14 strain (AID 165);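 further: 0% = growth equal to vehicle treated cultures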; conditions: S. cerevisiae cln2 rad14 strain, at 50.0 µM, active compounds read high
In short: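 The screen exposed genetically defined yeast (cln2 rad14) to test compounds and scored growth inhibition relative to vehicle-treated controls.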

[5] = NCI Yeast Anticancer Drug Screen. Data for the bub3 strain (AID 167); conditions: S. cerevisiae bub3 mutant strain, at 50.0 µM, active compounds read high
In short: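 Steps: expose the mutant yeast strain to compound; grow alongside vehicle-treated cultures; measure growth; express inhibition against the vehicle cultures.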

[6] = NCI Yeast Anticancer Drug Screen. Data for the mlh1 rad18 strain (AID 175); conditions: S. cerevisiae mlh1 rad18 strain growth inhibition; at 50.0 µM; active compounds read high
In short: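 Compound-treated yeast growth, normalised to vehicle controls. Strain bears defined DNA repair mutations.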

SMILES | growth inhibition [1] | growth inhibition [2] | growth inhibition [3] | growth inhibition [4] | growth inhibition [5] | growth inhibition [6]
CN(C)c1ncnc2c1ncn2CC(O)CN (stereo not drawn) | -7.9% | -8.65% | -15.8% | 4.4% | 5.4% | -17.2%
Cc1cc(NS(=O)(=O)c2ccc(N=[N+]([O-])c3ccc(S(=O)(=O)Nc4cc(C)on4)cc3)cc2)no1 | 10.8% | -30.1% | -6% | 4.7% | -13.2% | -19.6%
O=C1NC2=NN=C(c3ccc(Br)cc3)CN2NC12c1ccccc1-c1ccccc12 | -21.6% | -15.8% | -13.8% | 21.6% | -14.2% | 4.2%
NC1CC1 | -8.4% | -1.1% | -4.6% | -9.95% | 11.6% | -22.9%
O=C1c2ccccc2C(C2c3ccccc3C(=O)c3cc(Br)ccc32)c2ccc(Br)cc21 (stereo not drawn) | 4.25% | -35.1% | -9.5% | -48.9% | -14.1% | -18.2%
CC(NC(=O)C(NC(=O)OCc1ccccc1)C(C)C)C(=O)NCC(=O)O (stereo not drawn) (Cbz-Val-Ala-Gly-OH; configuration not given here) | -0.05% | -23.2% | -9.9% | 19.8% | 7.1% | -4.45%
O=C(O)C1(O)CC(O)C(O)C(O)C1 (stereo not drawn) | 5.25% | -7.05% | -0.25% | -13.8% | 8.55% | -0.8%
Cc1ccccc1C1OC2=C(Nc3ccc(Cl)cc3N2)C1=O (stereo not drawn) | 15.6% | -1.65% | 10.3% | 9.85% | -11.8% | 25.2%
C=C1CCN(c2ccc([N+](=O)[O-])cc2)C1=O | 0% | -11.2% | 4.05% | -37.6% | 10.3% | 10.3%
CC1(c2ccc(Cl)cc2)NC(=O)N(CC(N)=O)C1=O (stereo not drawn) | 3.6% | -0.1% | -10.8% | -11% | -7.8% | 8.6%
Nc1ccc(S(=O)(=O)Nc2nc3ccccc3nc2Nc2ccc(S(N)(=O)=O)cc2)cc1 | 6.3% | -5.05% | -13.8% | -13.7% | -10.3% | -13.6%
CCCCCCCCCCCCCCCC[N+](C)(C)Cc1ccccc1 | 99.2% (active) | 99% (active) | 99.3% (active) | 99% (active) | 98.8% (active) | 98.9% (active)
O=C(OCC1CCCO1)c1ccccc1Cl (stereo not drawn) | 11.8% | -10.2% | -0.95% | -6.6% | 7.2% | 0%
C/C(=C\CC1C(=O)N(c2ccccc2)N(c2ccccc2)C1=O)CO | -10.9% | -32.2% | -29.9% | -18.2% | -28.6% | -11.9%
N#C/C(=C\c1ccccc1)C(=O)Nc1ccccc1 | 17.3% | 3.5% | -1.35% | -4.15% | -4.7% | 22.6%
CCCCCCc1cc(C(=O)N/N=C/c2ccccc2O)c2ccccc2n1 | -35.2% | -8.1% | 16% | -13.2% | 67.6% | -2.95%
c1ccc(Cn2nnnc2Nc2ccccc2)cc1 | -19.2% | -10.7% | -3.65% | 19.8% | 26.4% | 10.4%
CC(=O)N(C(C)=O)n1c(Cc2ccc(Cl)cc2)nn(C(C)=O)c1=O | 7.85% | -15.1% | -9.2% | 4.5% | 10.7% | -7.6%
O=C1NC(O)c2cccc([N+](=O)[O-])c2O1 (stereo not drawn) | 19.4% | 9.1% | 15% | 65.5% | -14.8% | 30.8%

SMILES | growth inhibition [1] | growth inhibition [2] | growth inhibition [3] | growth inhibition [4] | growth inhibition [5] | growth inhibition [6]
Cc1nn(C)c2c1C(=O)N(C)CC(=O)N2C | -25.1% | -38.9% | -22.9% | -14.2% | -20.8% | -8.25%
COc1ccc2c(CC(=O)O)cc(=O)oc2c1 | 12.2% | -22.8% | 15.4% | 7.7% | 8.95% | 14.2%
CC12CC3CC(C)(C1)CC(CN=C(N)CS)(C3)C2 | 98.9% (active) | 99.5% (active) | 99.5% (active) | 99.2% (active) | 99.2% (active) | 99.3% (active)
Cc1ccc(S(=O)(=O)OCC2OC(C)(C)OC2COS(=O)(=O)c2ccc(C)cc2)cc1 (stereo not drawn) | 25% | -5.65% | 6.7% | -38.6% | 6.2% | 10.3%
CCc1cc(C(=O)NN)c2ccccc2n1 | -17.6% | -14.6% | -10.6% | -18.4% | -11.8% | 11.5%
CC1=CC2C(c3ccccc3)Nc3ccccc3N2C1=O (stereo not drawn) | 32.6% | 8.4% | 10.2% | 8.45% | -8.65% | -6.45%
COC(=O)CCC(CCc1ccccc1)(C(C)=O)C(C)=O | -2.4% | -13.1% | -16.5% | -4.05% | 19.3% | 7.7%
Cc1ccc(S(=O)(=O)Nn2c(O)c(C#N)c(-c3ccc(N(C)C)cc3)c(C#N)c2=O)cc1 | -6.7% | -20.1% | -44.5% | 1.7% | -19.1% | -20.9%
Cn1c(=O)[nH]nc(Br)c1=O | 2.55% | -9.7% | -9% | -4.75% | -4.6% | -24.9%
COc1cc(N=Nc2c(Cl)cc([N+](=O)[O-])cc2Cl)c(OC)cc1N=Nc1ccc(N)nc1N | 23.4% | 28% | 7.05% | 5.9% | 3.85% | 9.45%
COC(=O)CCC(N)C(=O)NC(Cc1ccccc1)C(=O)NC(C)C(=O)NC1C(O)OC(CO)C(O)C1O (stereo not drawn) | 3.95% | 15.8% | 4.75% | -0.65% | -7.6% | -5.6%
Cc1cc(N(CCC#N)CCC#N)ccc1/C=C(\NC(=O)/C=C/c1ccccc1)C(N)=O | 3.15% | -7.85% | 15.1% | -10.6% | -33.1% | -15.8%
COC(=O)c1ccccc1NCc1cc(Cl)ccc1O | 96.2% (active) | 97.3% (active) | 96.7% (active) | 92.8% (active) | 95.8% (active) | 94.9% (active)
Cc1ccccc1NC(=O)c1ccc(C(=O)Nc2ccccc2C)cc1 | 11% | -10.8% | 9.2% | 7.8% | 1.05% | 35.9%
CCc1ccc(N=Cc2cc(OC)c(OC)c(OC)c2)cc1 | -4.2% | 16.4% | 29.4% | 4.75% | 14.2% | -6.45%
Cc1ccc(S(=O)(=O)NC(=O)Nc2c(-c3nc4ccccc4s3)[n+]([O-])c3ccccc3[n+]2[O-])cc1 | 27.8% | 5.5% | 15.2% | 30.4% | 10.1% | 18.9%
O=C(OCc1ccccc1)c1ccc(NCc2cc(O)ccc2O)cc1 | 88.7% (active) | 90.7% (active) | 89.7% (active) | 89.6% (active) | 88% (active) | 92.2% (active)
CC1(C)OC2C(=O)C3COC(O3)C2O1 (stereo not drawn) | -10.7% | -0.25% | -25.1% | -36% | 0% | 5.8%
CC12CCC(C1)C(C)(C)/C2=N\O (stereo not drawn) | -16.2% | -13.8% | 2.55% | 4.85% | 0.05% | 2.65%

Source: PubChem BioAssay (NCI)
